We go through 77 molecules from ChEMBL document CHEMBL3988442, “University of Dundee, Small-Polar-MMV Screening Library” (2021).

SMILES strings stand for the structures. About 13,000 (27%) of roughly 48,000 compounds showed an effect of 50% or more. This is one part of the list.

The experiment concerns Wolbachia pipientis. Briefly: Anti-Wolbachia Cell-Based Screen. The experiment is classed as functional. The arrangement: scale not given: in the data most compounds retested in dose-response had high values. The conditions noted are these: 5 µM.
In the case of `Cc1oncc1C(=O)N1CC[C@H]2[C@H](C[C@@H](CN(C)C)N2CC2CC2)C1.O=C(O)C(F)(F)F.O=C(O)C(F)(F)F`, the “Percent Effect” value came out at 105.6%.

`Cc1nc(CNCC2CCCN2c2cccnn2)oc1C` (configuration not stated): the “Percent Effect” value amounted to -10.17%.

Consider `CCN(CCc1nccs1)C(=O)c1sccc1C`, for which the “Percent Effect” value was -15.07%.

In the case of `CCN1CCN(C)C(=O)C12CCN(Cc1ccsc1)CC2.O=C(O)C(F)(F)F`, the “Percent Effect” value was determined as -27.74%.

As to `CCn1nc(C(C)C)cc1C(=O)NCCCOC`, the “Percent Effect” value worked out at -18.28%.

In the case of `NC(=O)c1ccc(-c2nc3c(c(=O)[nH]2)CCNC3)cc1`, the “Percent Effect” value is -6.229%.

Regarding `Cc1nc(N2CCN(C(=O)c3cccnc3)CC2)cc(-n2cccc2)n1`, the “Percent Effect” value was 13.16%.

Turning to `COc1ccccc1OC1(C(=O)O)CCN(c2cnccn2)CC1`, the “Percent Effect” value is -132.5%.

Turning to `CCc1nc(CN2CCN(C(=O)c3cnccn3)CC2)cs1`, the “Percent Effect” value is recorded as -1.168%.

`O=C(NCCn1ccnc1-c1cc2n(n1)CCNC2)c1ccc(F)cc1`: the “Percent Effect” value was 10.43%.

On to `CC(=O)N1CCOCC(Cc2ccc3c(ccn3C(C)=O)c2)C1` (configuration not stated), for which the “Percent Effect” value turned out to be 130%.

In the case of `Oc1ccc(N2CCN(Cc3cc4c(cc3Br)OCCO4)CC2)cc1`, the “Percent Effect” value is listed as -10.73%.

As for `CC(=O)NC1CCN(c2nc(N(C)C)nc3c2CCCC3)CC1`, the “Percent Effect” value is recorded as 10.24%.

Turning to `Cc1nsc(NC(=O)NC2(CN3CCOCC3)CCCCC2)n1`, the “Percent Effect” value is recorded as 1.675%.

For `CN(C(=O)c1ccco1)C1CCC(NC(=O)OC(C)(C)C)CC1` (configuration not stated), the “Percent Effect” value was -29.92%.

Turning to `CN1CCC2(Cc3ccccc3CN(C(=O)c3ccc(Cl)cc3)C2)C1` (configuration not stated), the “Percent Effect” value stood at 111.1%.

For `CN1CCC(c2nnc3n2CCN(S(=O)(=O)c2ccccc2)C3)CC1`, the “Percent Effect” value came to 90.65%.

Take `CCN(CC)C(=O)CCNC(=O)c1ccccc1N1CCOCC1`: the “Percent Effect” value is reported as -16.45%.

Turning to `CC(C)(C)c1cnc(CN2CCC(NC(=O)NC3CCCCC3)CC2)o1`, the “Percent Effect” value is listed as -3.337%.

Regarding `CCC(Nc1ncccn1)c1ccc(OC)cc1` (configuration not stated), the “Percent Effect” value is 2.346%.

As for `CCOc1ccnc(N2CCN(CCOC)CC2)n1`, the “Percent Effect” value is -0.8063%.

As to `COc1cccc(N2CCC(N3CCOC(C(F)(F)F)C3)CC2)c1` (configuration not stated), the “Percent Effect” value was 11%.

Take `CN1CCN(Cc2cccnc2)C2(CCN(Cc3ccccn3)C2)C1=O.O=C(O)C(F)(F)F.O=C(O)C(F)(F)F.O=C(O)C(F)(F)F` (configuration not stated): the “Percent Effect” value is recorded as 9.415%.

On to `Cc1noc(C)c1CNCC1COCc2c(-c3ccoc3)nnn2C1.O=C(O)C(F)(F)F` (configuration not stated), for which the “Percent Effect” value is recorded as -8.022%.

Regarding `O=C(NS(=O)(=O)c1cnn(-c2ccccc2F)c1)c1ccco1`, the “Percent Effect” value stood at -14.51%.

With `COc1ccc(CN(C(=O)C(C)SC)c2cnn(C)c2)c(OC)c1` (configuration not stated), the “Percent Effect” value is recorded as -2.56%.

In the case of `CC(C)(C)CN1CCC(c2nnc(Cn3ccnc3)n2C2CC2)CC1`, the “Percent Effect” value is on record as -15.12%.

For `Cc1ccc2nc(CN(Cc3ccc(C)o3)C(C)C)cc(=O)n2c1`, the “Percent Effect” value worked out at -6.244%.

For the molecule `Cc1cnc(C)c(-c2cc(O)c3c(c2)CN(c2ncccn2)CCO3)n1`, the “Percent Effect” value is listed as -18.62%.

For `Cc1ccnc(NC(=O)c2ccc(C)o2)c1`, the “Percent Effect” value is -0.4749%.

For the molecule `Cc1noc(C2CCCN(C(=O)c3ccc(Br)cc3F)C2)n1` (configuration not stated), the “Percent Effect” value is given as 4.795%.

As to `CC(C)C(C)n1nccc1NC(=O)Cn1cnc2ccccc21` (configuration not stated), the “Percent Effect” value amounted to 92.25%.

Regarding `CN(C)C(C(=O)NCC1(N(C)C)CCOCC1)c1ccccc1F` (configuration not stated), the “Percent Effect” value is recorded as -12.63%.

As for `CC(NC(=O)NCCCNS(C)(=O)=O)c1ccncc1` (configuration not stated), the “Percent Effect” value was 0.1158%.

Regarding `CC(C)N1[C@H](Cn2cncn2)C[C@@H]2CN(Cc3cccs3)CC[C@@H]21.O=C(O)C(F)(F)F`, the “Percent Effect” value amounted to 3.978%.

On to `COc1cc(CNC(=O)CNc2cc(Cl)ccc2OC)ccn1`, for which the “Percent Effect” value is -1.117%.

`CCc1ccc2nc(C)cc(C(=O)NC[C@@H]3CCNC[C@H]3O)c2c1`: the “Percent Effect” value is reported as -0.4588%.

As to `CC(C)c1cc(NC(=O)c2ccc(C(=O)NC(C)(C)C)cc2)[nH]n1`, the “Percent Effect” value was -2.024%.

As for `CN1[C@H]2CC[C@@H]1CN(C(=O)c1nnc3n1CCCCC3)CC2`, the “Percent Effect” value came out at -0.7264%.

`Cc1nn(C)cc1CNCc1ccc(N(C)C)cc1`: the “Percent Effect” value worked out at 119.7%.

With `COCC1Cn2nnc(-c3cnn(C)c3)c2CN1Cc1ccsc1.O=C(O)C(F)(F)F` (configuration not stated), the “Percent Effect” value stood at 97.96%.

Regarding `CN(C)C(=O)c1cccc(CN2CCOC(Cn3cncn3)C2)c1` (configuration not stated), the “Percent Effect” value is given as 102.1%.

For the molecule `COc1cc(O)cc2c1C(=O)CC(c1ccc(O)cc1)O2` (configuration not stated), the “Percent Effect” value was -2.59%.

In the case of `Cc1ccccc1C(C)NC(=O)CN1CCN(Cc2cccs2)CC1` (configuration not stated), the “Percent Effect” value is reported as 6.89%.

As to `CC(C(=O)NCc1ccc2c(c1)OCCO2)n1cncn1` (configuration not stated), the “Percent Effect” value was 116.3%.

For `Cc1cnn(CC(C)NCc2nc(-c3ccco3)no2)c1` (configuration not stated), the “Percent Effect” value was 2.799%.

As for `O=C(Nc1cccc(CN2CCOC2=O)c1)N1CCOCC1`, the “Percent Effect” value is given as -4.373%.

As to `CC(C)C[C@H](N)COc1cccc(F)c1Oc1ccccc1`, the “Percent Effect” value was found to be 86.38%.

Turning to `COCCn1ccnc1CN(Cc1ccccn1)Cc1sccc1C`, the “Percent Effect” value was -1.6%.

Turning to `CC(=O)N1CCN(c2cc(-c3ccccc3)nc3c(C)c(C)nn23)CC1`, the “Percent Effect” value was -0.0371%.

As for `CCc1ncc2c(n1)CN(C(C(N)=O)c1ccccc1)CC2` (configuration not stated), the “Percent Effect” value is given as -0.2058%.

With `Cc1ccc(OC2(C(=O)O)CCN(C(=O)c3ccc(F)cc3)CC2)cn1`, the “Percent Effect” value was -2.115%.

Consider `Cc1ccc(C(=O)Nc2ccn(CCC(N)=O)n2)cc1`, for which the “Percent Effect” value is on record as 10.52%.

Take `Cc1nn(C)c(C)c1C1CCCN1Cc1nc2ccccc2c(=O)[nH]1` (configuration not stated): the “Percent Effect” value is 97.01%.

Regarding `CCn1ncc(Cn2cc(Cl)c(N)n2)c1C`, the “Percent Effect” value is 0.6319%.

`CC(C)C(C(=O)NC1CCOCC1)n1cnc2cc(F)c(F)cc21` (configuration not stated): the “Percent Effect” value is on record as 3.744%.

Turning to `CC1(C)CN(C(=O)NCCc2ccn(-c3ccccc3)n2)CCO1`, the “Percent Effect” value is listed as -7.348%.

On to `O=C(Nc1ccnc2ccnn12)c1ccc(N2CCC(O)CC2)cc1`, for which the “Percent Effect” value was 5.741%.

As for `COc1ccc(C(=O)NS(=O)(=O)c2cccc(C#N)c2)cc1`, the “Percent Effect” value came out at 98.14%.

Take `COCC1CC2(CCN(C(=O)c3cncc(C)c3)CC2)CO1.O=C(O)C(F)(F)F` (configuration not stated): the “Percent Effect” value was determined as 8.897%.

Regarding `COCc1noc(-c2ccc(N(C)Cc3cn(C)nc3C)nc2)n1`, the “Percent Effect” value is recorded as -0.7863%.

Consider `CCc1cnc(N)nc1NCCc1ccc(OC)cc1OC`, for which the “Percent Effect” value is on record as -3.798%.

Turning to `CCn1cc(NC(=O)NCC(c2cccc(F)c2)N(C)C)cn1` (configuration not stated), the “Percent Effect” value worked out at 0.3988%.

In the case of `O=C1CO[C@@H]2CN(S(=O)(=O)c3ccc(F)cc3)C[C@H]2N1`, the “Percent Effect” value is given as 87.78%.

On to `NC(=O)c1cc2c(nc1CCOc1ccc(F)cc1)CCC2`, for which the “Percent Effect” value worked out at 109.9%.

Turning to `CN(Cc1ccccc1)c1ncccc1CNC(=O)c1ccnn1C`, the “Percent Effect” value is -0.05459%.

For the molecule `CC(NC1(CNS(C)(=O)=O)CCCC1)c1ccccc1` (configuration not stated), the “Percent Effect” value was -3.236%.

Regarding `O=C1N(c2ccsc2)CCC12CCCN(c1ncc(F)cn1)C2` (configuration not stated), the “Percent Effect” value stood at 91.96%.

Consider `CN(C)CCn1nc(C2CCN(S(=O)(=O)N(C)C)C2)c2cccnc21` (configuration not stated), for which the “Percent Effect” value stood at 111.8%.

With `Cc1noc(C)c1S(=O)(=O)N1CCc2nc(C3CCNCC3)ncc2C1.Cl`, the “Percent Effect” value is 92.39%.

Consider `CC(C)(C)c1cc(C[C@H]2CNCC[C@H]2CC(=O)N2CCCCC2)no1`, for which the “Percent Effect” value was determined as 3.52%.

With `Cc1ccc(CN2CCN(C(=O)C3CCC3)[C@@H]3CS(=O)(=O)C[C@@H]32)cc1C`, the “Percent Effect” value is recorded as 4.312%.

For the molecule `NC(=O)C1CN(C(=O)Nc2ccccc2SC2CCCC2)CCO1` (configuration not stated), the “Percent Effect” value turned out to be 100%.

Regarding `O=C(C1=CCCC1)N1CC[C@]2(C[C@H](OCc3cccnc3)CO2)C1.O=C(O)C(F)(F)F`, the “Percent Effect” value was -2.821%.

`Cc1ccc(CN2Cc3nnn(C)c3C(COCCN(C)C)C2)s1.O=C(O)C(F)(F)F.O=C(O)C(F)(F)F` (configuration not stated): the “Percent Effect” value was 3.026%.

`Cc1cc(NC(=O)c2ccc(C)c(F)c2)[nH]n1`: the “Percent Effect” value is listed as 2.098%.

As to `Cc1nc(CN2CCC(N(C)Cc3nnc(C4CC4)n3C)C2)cs1` (configuration not stated), the “Percent Effect” value turned out to be 109.7%.
